test system: BRAF; conditions: concentration: 1 μM, replicates: in singlicate; n = 1
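Also: KINOMEscan kinase panel screen.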

Structure (SMILES)	%Inh [%]
Cc1cccc(-c2cc(-c3c[nH]nc3-c3ccccn3)ccn2)c1 [GW679395]	8
COc1ccc(-c2coc3ccc(-c4nnc(SCc5cccc(C#N)c5)o4)cc23)cc1	0
COc1ccc(CNC(=O)NC2CCN(c3ccnc(Nc4ccc(F)cc4)n3)C2)cc1 (stereo not drawn) [GSK1379706]	3
COc1cc2ncn(-c3cc(OCc4ccncc4Br)c(C(N)=O)s3)c2cc1OC [GW854278]	2
Cc1nnc(-c2ccc(C)c(-c3ccc(C(=O)O)cc3)c2)o1 [GW608005]	0
COc1cc2ncn(-c3cc(OCCCc4ccccc4)c(C(N)=O)s3)c2cc1OC [GSK205189]	0
Cc1cc(Nc2nc(-c3cccc(C)n3)nc3ccccc23)ccn1 [GW872411]	0
Cc1ccc(-c2ccc3c(ccc4sc5c(c43)NC[C@@H](C)N=C5N(C)C)n2)cn1	0
CCc1ccc(-c2ccc3c(c2)-c2nn(C)cc2S(=O)(=O)N3C)cc1	32
Nc1n[nH]c2ncc(-c3ccccc3)cc12 [SB-517081]	0
Nc1ncnc2c1ncn2-c1cccc2ccccc12 [SKF-97184]	0
O=C(NCCNc1ccnc(Nc2ccc(F)cc2)n1)Nc1ccc2c(c1)OCO2 [GSK1379882]	0
O=C(Nc1n[nH]c2nc(-c3ccccc3)c(Br)cc12)C1CC1 [SB-708998]	31
Cl.NS(=O)(=O)c1cccc(Nc2cc(-c3ccc(F)cc3)n[nH]2)c1 [GW824645]	33
O=C(Nc1ccc2c(c1)OCO2)NC1CCN(c2ccnc(NCc3ccc(F)cc3)n2)CC1 [GSK1379859]	0
CC(C)(C)c1ccc(C(=O)Nc2cn3cc(-c4ccccc4)ccc3n2)cc1	0
C[C@@H]1CC[C@H](C(=O)NC2CCCCC2)CN1c1cc(-c2ccc3c(N)n[nH]c3c2)nc(N)n1 [GSK2291363]	5
O=C(Nc1n[nH]c2nc(-c3ccccc3)c(Cl)cc12)C1CC1 [SB-734909]	62

Structure (SMILES)	%Inh [%]
COC(=O)c1c(-c2ccccc2)c2cc(Br)ccc2c(=O)n1Cc1ccc(NC(=O)CCC(=O)O)cc1	42
O=C(Nc1n[nH]c2cc(-c3ccccc3F)ccc12)C1CC1 [SB-733371]	0
Cc1nc(N(C)[C@H]2CN(C(=O)CC#N)CC[C@H]2C)c2cc[nH]c2n1	0
Cc1nn2c(=O)cc(N3CCOCC3)nc2n1Cc1cccc(Cl)c1Cl [GSK2342769]	7
Cc1cccc(-c2nc(Nc3ccc4c(cnn4C)c3)c3ccccc3n2)n1 [GW876731]	0
FC(F)(F)c1ccc(-c2ncn(CCCN3CCOCC3)c2-c2ccncc2)cc1 [SB-217780]	0
COc1cc(Nc2ccnc3ccc(C(F)(F)F)cc23)cc(OC)c1OC [GW577382]	8
CCS(=O)c1ccc(-c2coc3ccc(-c4nnc(C)o4)cc23)cc1 (stereo not drawn)	0
O=c1cc(N2CCOCC2)nc2n(Cc3ccc(F)c(Cl)c3)ccn12 [GSK2297099]	8
CCC(=O)c1c(-c2ccccc2)c2cc(Cl)ccc2c(=O)n1Cc1cc(S(C)(=O)=O)n(CCC(C)(C)O)n1	1
Cn1c(=O)c(F)c(Nc2ccc(I)cc2F)c2c(=O)n(OC[C@H](O)CO)cnc21	0
COc1cc(OC)cc(-c2cc3cnc(N)nc3nc2NC(=O)NC(C)(C)C)c1	10
Fc1cccc(CSc2nnc(-c3ccc4c(c3)CCO4)o2)c1	7
COc1cc(Nc2nccc(N3CCC(NC(=O)C4COc5ccccc5O4)C3)n2)cc(OC)c1OC (stereo not drawn) [GSK1379761]	0
O=C1NC(=O)C(c2ccccc2)=C1Nc1cccc(O)c1 [SB-390534]	0
CN(C)c1cc(-c2ccc3c(N)n[nH]c3c2)nc(N)n1 [GSK2219329]	0
Cc1ccc(Oc2ccc(Nc3ncnc4cc[nH]c34)cc2C)cn1	0
CN1C(=O)C(Nc2ccccc2)=C(c2ccccc2)C1=O [SB-300079]	9

test system: T1, BRK; conditions: concentration: 1 μM, replicates: in singlicate; n = 1
T1 construct: gene PTK6

Structure (SMILES)	%Inh [%]
Cc1cccc(-c2cc(-c3c[nH]nc3-c3ccccn3)ccn2)c1 [GW679395]	4
COc1ccc(-c2coc3ccc(-c4nnc(SCc5cccc(C#N)c5)o4)cc23)cc1	10
COc1ccc(CNC(=O)NC2CCN(c3ccnc(Nc4ccc(F)cc4)n3)C2)cc1 (stereo not drawn) [GSK1379706]	21
COc1cc2ncn(-c3cc(OCc4ccncc4Br)c(C(N)=O)s3)c2cc1OC [GW854278]	6
Cc1nnc(-c2ccc(C)c(-c3ccc(C(=O)O)cc3)c2)o1 [GW608005]	0
COc1cc2ncn(-c3cc(OCCCc4ccccc4)c(C(N)=O)s3)c2cc1OC [GSK205189]	1
Cc1cc(Nc2nc(-c3cccc(C)n3)nc3ccccc23)ccn1 [GW872411]	0
Cc1ccc(-c2ccc3c(ccc4sc5c(c43)NC[C@@H](C)N=C5N(C)C)n2)cn1	0
CCc1ccc(-c2ccc3c(c2)-c2nn(C)cc2S(=O)(=O)N3C)cc1	0
Nc1n[nH]c2ncc(-c3ccccc3)cc12 [SB-517081]	24
Nc1ncnc2c1ncn2-c1cccc2ccccc12 [SKF-97184]	0
O=C(NCCNc1ccnc(Nc2ccc(F)cc2)n1)Nc1ccc2c(c1)OCO2 [GSK1379882]	0
O=C(Nc1n[nH]c2nc(-c3ccccc3)c(Br)cc12)C1CC1 [SB-708998]	0
Cl.NS(=O)(=O)c1cccc(Nc2cc(-c3ccc(F)cc3)n[nH]2)c1 [GW824645]	0
O=C(Nc1ccc2c(c1)OCO2)NC1CCN(c2ccnc(NCc3ccc(F)cc3)n2)CC1 [GSK1379859]	4
CC(C)(C)c1ccc(C(=O)Nc2cn3cc(-c4ccccc4)ccc3n2)cc1	0
C[C@@H]1CC[C@H](C(=O)NC2CCCCC2)CN1c1cc(-c2ccc3c(N)n[nH]c3c2)nc(N)n1 [GSK2291363]	27
O=C(Nc1n[nH]c2nc(-c3ccccc3)c(Cl)cc12)C1CC1 [SB-734909]	0

Structure (SMILES)	%Inh [%]
COC(=O)c1c(-c2ccccc2)c2cc(Br)ccc2c(=O)n1Cc1ccc(NC(=O)CCC(=O)O)cc1	0
O=C(Nc1n[nH]c2cc(-c3ccccc3F)ccc12)C1CC1 [SB-733371]	0
Cc1nc(N(C)[C@H]2CN(C(=O)CC#N)CC[C@H]2C)c2cc[nH]c2n1	0
Cc1nn2c(=O)cc(N3CCOCC3)nc2n1Cc1cccc(Cl)c1Cl [GSK2342769]	1
Cc1cccc(-c2nc(Nc3ccc4c(cnn4C)c3)c3ccccc3n2)n1 [GW876731]	0
FC(F)(F)c1ccc(-c2ncn(CCCN3CCOCC3)c2-c2ccncc2)cc1 [SB-217780]	4
COc1cc(Nc2ccnc3ccc(C(F)(F)F)cc23)cc(OC)c1OC [GW577382]	8
CCS(=O)c1ccc(-c2coc3ccc(-c4nnc(C)o4)cc23)cc1 (stereo not drawn)	0
O=c1cc(N2CCOCC2)nc2n(Cc3ccc(F)c(Cl)c3)ccn12 [GSK2297099]	0
CCC(=O)c1c(-c2ccccc2)c2cc(Cl)ccc2c(=O)n1Cc1cc(S(C)(=O)=O)n(CCC(C)(C)O)n1	7
Cn1c(=O)c(F)c(Nc2ccc(I)cc2F)c2c(=O)n(OC[C@H](O)CO)cnc21	2
COc1cc(OC)cc(-c2cc3cnc(N)nc3nc2NC(=O)NC(C)(C)C)c1	0
Fc1cccc(CSc2nnc(-c3ccc4c(c3)CCO4)o2)c1	2
COc1cc(Nc2nccc(N3CCC(NC(=O)C4COc5ccccc5O4)C3)n2)cc(OC)c1OC (stereo not drawn) [GSK1379761]	2
O=C1NC(=O)C(c2ccccc2)=C1Nc1cccc(O)c1 [SB-390534]	0
CN(C)c1cc(-c2ccc3c(N)n[nH]c3c2)nc(N)n1 [GSK2219329]	0
Cc1ccc(Oc2ccc(Nc3ncnc4cc[nH]c34)cc2C)cn1	0
CN1C(=O)C(Nc2ccccc2)=C(c2ccccc2)C1=O [SB-300079]	0
